{"source": "PubChem BioAssay (Tox21)", "note": "The source made the active and inactive calls. Calls follow the shape of the dose curve; as a rule, active = well fitted curve in the direction sought with a large enough effect in the repeat runs; inconclusive = weak or mixed curves; inactive = flat fitted curve, though single readings scatter. % is scaled to controls: 0 for no effect and ±100 for the full control effect.", "data": [{"experiment": "qHTS assay to test for compound auto fluorescence at 535 nm (green) in HEK293 cells (AID 720680)", "settings": "green autofluorescence 485/535 nm; series mostly up to 91.3 µM; fluorescence, % of fluorescein: at the top concentration", "description": "U.S. Tox21 Program National Center for Advancing Translational Sciences [NCATS] NIH Chemical Genomics Center [NCGC] U.S. Environmental Protection Agency [EPA] National Institutes of Environmental Health Sciences [NIEHS] National Toxicology Program [NTP] U.S. Food and Drug Administration [FDA] Tox21 Assay Overview: Compound auto fluorescence often interferes with screening of the compound library against various biological targets and signaling pathways. Some of these compounds may have fluorophoric properties. Such properties may interfere with the assay outputs resulting in false positives and/or negatives. To decrease such complications and ensure the compound activities are relevant in terms of biological response, the Tox21 10K compound library was screened for auto fluorescence. From the fluorophores used as reporter signals in our screening assays, the auto fluorescence equivalencies of compounds against three fluorophores have been evaluated: Triamterene, Fluorescein and Rose Bengal sodium for blue, green and red fluorescence, respectively. The fluorescence intensities were measured using Excitation/Emission wavelengths at 405/460nm, 485/535nm and 540/590nm for blue, green and red labels, respectively. This assay includes the green fluorescence data.\nTox21 Assay Protocol Summary: 2,000 HEK293 cells in 5 uL of culture medium containing 10% dialyzed FBS per well were dispensed into black wall/clear bottom 1536-well plates using a Multidrop Combi Dispenser (Thermo Scientific). The assay plates were incubated for 4-5 hr at 37C to allow cell attachment to the well bottom, followed by the transfer of 23 nL compound or DMSO vehicle by a pintool work station (Kalypsys, San Diego, CA). After the assay plates were incubated overnight at 37C and 5% CO2, fluorescence intensities in the assay plates were measured by an Envision (PerkinElmer, Shelton, CT) plate reader using three labels for measuring blue, green and red fluorescence at […] 460, 535 and 590nm respectively.", "values": [{"smiles": "Cc1ccc(C(N)=O)cc1N", "fluorescence, % of fluorescein": "-0.0062% (inactive)"}, {"smiles": "CN(C)CCCNCCCN", "fluorescence, % of fluorescein": "0.0886% (inactive)"}, {"smiles": "CCOC(=O)CC(=O)c1cc(F)c(Cl)nc1Cl", "fluorescence, % of fluorescein": "0.0014% [at 95.7 µM] (inactive)"}, {"smiles": "NC(N)=NN=C(/C=C/c1ccc([N+](=O)[O-])o1)/C=C/c1ccc([N+](=O)[O-])o1", "fluorescence, % of fluorescein": "-0.125% [at 46 µM] (inactive)"}, {"smiles": "CC(C)CCCCCCOC(=O)c1ccc(C(=O)OCCCCCCC(C)C)c(C(=O)OCCCCCCC(C)C)c1", "fluorescence, % of fluorescein": "0.0137% (inactive)"}, {"smiles": "O=[N+]([O-])c1cccc(Cl)c1Cl", "fluorescence, % of fluorescein": "-0.0213% (inactive)"}, {"smiles": "O=[N+]([O-])c1cc[n+]([O-])cc1", "fluorescence, % of fluorescein": "-0.155% (inactive)"}, {"smiles": "O=C(NS(=O)(=O)/C=C/c1cccs1)c1ccc(F)cc1Br", "fluorescence, % of fluorescein": "-0.0142% (inactive)"}, {"smiles": "Cn1c(NCCN(CCO)CCCc2ccc([N+](=O)[O-])cc2)cc(=O)n(C)c1=O", "fluorescence, % of fluorescein": "0.0742% [at 46 µM] (inactive)"}, {"smiles": "CCCCCC(CO)CCC", "note": "(stereo not given)", "fluorescence, % of fluorescein": "-0.135% (inactive)"}, {"smiles": "OCC1CC2CC1C1CCC(CO)C21", "note": "(stereo not given)", "fluorescence, % of fluorescein": "0.155% (inactive)"}, {"smiles": "CC(=O)CC(=O)c1ccccc1", "fluorescence, % of fluorescein": "0.0031% (inactive)"}, {"smiles": "CC(C(=O)O)c1ccc(-c2ccccc2)c(F)c1", "note": "(stereo not given)", "outcome": "inactive"}, {"smiles": "Cn1c(=O)c2c(ncn2CC(O)CO)n(C)c1=O", "note": "(stereo not given)", "fluorescence, % of fluorescein": "-0.0383% [at 18.6 µM] (inactive)"}, {"smiles": "Oc1ccc(Cc2ccccc2)cc1", "fluorescence, % of fluorescein": "0.0785% (inactive)"}, {"smiles": "CC(=O)NCCCS(=O)(=O)O", "outcome": "inactive"}, {"smiles": "CCN1CCC[C@H]1CNC(=O)c1c(OC)ccc(Br)c1OC", "fluorescence, % of fluorescein": "-0.0971% [at 46 µM] (inactive)"}, {"smiles": "O=c1c2ccccc2nnn1CCl", "fluorescence, % of fluorescein": "0.1% (inactive)"}, {"smiles": "CC(C)(C)c1cc(O)c(C(C)(C)C)cc1O", "fluorescence, % of fluorescein": "0.147% (inactive)"}, {"smiles": "O=C(O)[C@@H]1[C@H]2C[C@H]3c4[nH]c5ccccc5c4CCN3C[C@@H]2CC[C@@H]1O", "fluorescence, % of fluorescein": "-0.047% [at 18.6 µM] (inactive)"}, {"smiles": "CCCCCOC(=O)COc1cc(N2C(=O)C3=C(CCCC3)C2=O)c(F)cc1Cl", "fluorescence, % of fluorescein": "0.0659% (inactive)"}, {"smiles": "CC(=O)SCc1ccco1", "fluorescence, % of fluorescein": "0.102% (inactive)"}, {"smiles": "CCC(=O)OC(C)(C)C1CC=C(C)CC1", "note": "(stereo not given)", "fluorescence, % of fluorescein": "0.0027% (inactive)"}, {"smiles": "CCCCCCCC/C=C\\CCCCCCCC(N)=O", "fluorescence, % of fluorescein": "0.0094% (inactive)"}, {"smiles": "CCCCCc1ccc(N)cc1", "fluorescence, % of fluorescein": "0.007% (inactive)"}, {"smiles": "CNS(=O)(=O)Cc1ccc2[nH]cc(CCN(C)C)c2c1", "fluorescence, % of fluorescein": "-0.0625% [at 46 µM] (inactive)"}, {"smiles": "CCCCCOC(=O)c1ccc(O)cc1", "fluorescence, % of fluorescein": "-0.151% [at 95.7 µM] (inactive)"}, {"smiles": "CN1CCN(C2=Nc3ccccc3Sc3ccc(Cl)cc32)CC1", "fluorescence, % of fluorescein": "-0.044% [at 46 µM] (inactive)"}, {"smiles": "COc1ccc(C(C)=O)cc1", "fluorescence, % of fluorescein": "0.0337% [at 95.7 µM] (inactive)"}, {"smiles": "CCCOc1ccc2nc(NC(=O)OC)[nH]c2c1", "fluorescence, % of fluorescein": "-0.0274% [at 46 µM] (inactive)"}, {"smiles": "CC[C@H](C)[C@H](N)C(=O)O", "fluorescence, % of fluorescein": "-0.31% [at 46 µM] (inactive)"}, {"smiles": "Oc1ccc2c(c1)OCO2", "fluorescence, % of fluorescein": "-0.147% (inactive)"}, {"smiles": "CN(C)CC[C@@H](c1ccc(Br)cc1)c1ccccn1", "fluorescence, % of fluorescein": "0.0429% [at 46 µM] (inactive)"}, {"smiles": "COc1ccc([C@@H]2Sc3ccccc3N(CCN(C)C)C(=O)[C@@H]2OC(C)=O)cc1", "fluorescence, % of fluorescein": "0.0331% [at 46 µM] (inactive)"}, {"smiles": "CC1CCc2cc(F)cc3c(=O)c(C(=O)O)cn1c23", "note": "(stereo not given)", "fluorescence, % of fluorescein": "-0.0717% [at 46 µM] (inactive)"}, {"smiles": "O=C(Nc1ccccc1)OCC(CN1CCCCC1)OC(=O)Nc1ccccc1", "note": "(stereo not given)", "fluorescence, % of fluorescein": "0.0795% [at 18.6 µM] (inactive)"}, {"smiles": "Cc1nc2ccccc2n1Cc1ccc(Cl)cc1", "fluorescence, % of fluorescein": "-0.0742% [at 46 µM] (inactive)"}, {"smiles": "CC(C)NCC(O)COc1ccc(CC(N)=O)cc1", "note": "(stereo not given)", "fluorescence, % of fluorescein": "-0.0149% (inactive)"}, {"smiles": "COC(=O)CSc1cc(N=c2sc(=O)n3n2CCCC3)c(F)cc1Cl", "fluorescence, % of fluorescein": "-0.0759% (inactive)"}, {"smiles": "O=C(Cl)c1c(Cl)cccc1Cl", "fluorescence, % of fluorescein": "0.0592% [at 95.7 µM] (inactive)"}]}]}
